Potency and activation data for 40 compounds are collected here from PubChem BioAssay (Tox21).

Molecules are shown by their SMILES. A number with no mark means an inactive call. A call without a number means that no potency is given here. Calls of active or inactive are those of the source. Calls follow the shape of the full dose curve.

Estrogen receptor (Homo sapiens), sequence (P03372 whole entry, looked up): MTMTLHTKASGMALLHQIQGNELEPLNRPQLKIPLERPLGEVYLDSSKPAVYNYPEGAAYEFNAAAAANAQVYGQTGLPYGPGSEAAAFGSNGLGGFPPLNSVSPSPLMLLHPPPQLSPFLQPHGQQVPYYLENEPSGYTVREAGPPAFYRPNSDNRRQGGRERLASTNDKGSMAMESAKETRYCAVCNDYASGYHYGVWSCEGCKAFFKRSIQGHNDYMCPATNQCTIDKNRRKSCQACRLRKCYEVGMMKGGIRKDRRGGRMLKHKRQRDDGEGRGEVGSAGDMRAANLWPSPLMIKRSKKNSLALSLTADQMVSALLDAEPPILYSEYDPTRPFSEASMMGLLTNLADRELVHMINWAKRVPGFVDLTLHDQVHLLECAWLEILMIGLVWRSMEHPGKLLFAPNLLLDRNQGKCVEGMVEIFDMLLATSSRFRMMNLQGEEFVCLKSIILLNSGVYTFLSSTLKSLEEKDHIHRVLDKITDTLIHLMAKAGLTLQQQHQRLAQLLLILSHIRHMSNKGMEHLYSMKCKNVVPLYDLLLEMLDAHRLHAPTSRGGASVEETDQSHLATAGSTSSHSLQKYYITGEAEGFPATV

For the assay, the target named is Estrogen receptor (Homo sapiens) (UniProt P03372). Put plainly: qHTS assay to identify small molecule agonists of the estrogen receptor alpha (ER-alpha) signaling pathway in the presence of an antagonist (AID 1259383). Also: top concentration of the series differs between compounds; nearly all actives have a fitted effect of over 15% in size. The following applies: VM7Luc4E2 cells, ERE-luciferase, +ICI-182,780, 22 h; series mostly up to 92.4 µM. The source says:
National Center for Advancing Translational Sciences [NCATS] NIH Chemical Genomics Center [NCGC] U.S. Environmental Protection Agency [EPA] National Institutes of Environmental Health Sciences [NIEHS] National Toxicology Program [NTP] Assay overview: Estrogen receptor (ER), a member of nuclear hormone receptor plays an important role in development, metabolic homeostasis and reproduction. Two subtypes of ER, ER-alpha and ER-beta, have similar expression patterns with some uniqueness in both types. Endocrine disrupting chemicals (EDCs) and their interactions with steroid hormone receptors like ER causes disruption of normal endocrine function. Therefore, it is important to understand the effect of environmental chemicals in ER signaling pathway. For identifying ER agonists, VM7Luc4E2 cell line has been used in the current assay. VM7Luc4E2 cell line (provided by Denison MS, University of California) endogenously expresses full-length ER-alpha and is stably transfected with a plasmid containing four estrogen responsive elements (ERE) upstream of a luciferase reporter gene. This current screening for measuring luciferase reporter gene activity using VM7Luc4E2 cells against Tox21 10K library collection is a confirmation study on agonist mode screening in presence of ER-antagonist (ICI-182,780) at 10.0nM final concentration.
Assay Protocol Summary: VM7Luc4E2 cells were cultured in phenol red free assay medium containing 10% charcoal stripped FBS for 5 days prior to the assay. The cells were dispensed at 4,000 cells in 4uL of assay medium per well into white wall/solid-bottom 1536-well plates (Corning Life Sciences, Corning, NY) using a Multidrop Combi (Thermo Fisher Scientific Inc., Waltham, MA) dispenser. After the assay plates were incubated at 37C and 5% CO2 for 24hr, 1uL of 10.0nM (final concentration) ICI-182,780 or assay buffer was added using two separate tips of Flying Reagent Dispenser (FRD, Aurora Discovery, San Diego, CA). Then 23nL of compounds dissolved in DMSO at 15 concentrations and positive controls or DMSO only was transferred to the assay plates by a Pintool station (Wako, San Diego, CA). The assay plates were incubated at 37C and 5% CO2 for 22hr. For luciferase read, 4uL/well ONE-Glo reagent (Promega Corporation, Madison, WI) was added to each well using FRD and after 30min incubation at room temperature, luminescence signal was measured on ViewLux plate reader (PerkinElmer, Shelton, CT).
Regarding `N#CCBr`, the Potency entry is “inactive”.

In the case of `Cc1nc(N)nc(N)n1`, the Potency entry is “inactive”. Still for that read-out and setting: for `CC(C(=O)c1ccccc1)N(C)C` (stereo not given) the value was “inactive”.

In the case of `CCOP(=S)(OCC)SCSc1ccc(Cl)cc1`, the Potency entry is “inactive”. As for `[Cl][Sn]([Cl])([Cl])[Cl]`, the Potency entry is “inactive”. Same read-out and setting: next, `CC1CCCCC1NC(=O)Nc1ccccc1` (stereo not given): “inactive”; `CSc1ccc(C(=O)C(C)(C)N2CCOCC2)cc1`: “inactive”; `CC(CCc1ccccc1)NC(C)C(O)c1ccc(O)cc1` (stereo not given): “inactive”. On to `ClC(Cl)Br`, for which the Potency entry is “inactive”. The same measure, in the same setting: next, `O=c1oc2ccccc2c(O)c1C1CCCc2ccccc21` (stereo not given): “inactive”; `C=CC1CC=CCC1` (stereo not given): “inactive”. As for `CCN(CC)C(=O)[C@@H]1C=C2c3cccc4[nH]cc(c34)C[C@H]2N(C)C1`, the Potency result is “inactive”.

Regarding `CC(Oc1ccc(Oc2ncc(C(F)(F)F)cc2Cl)cc1)C(=O)O` (stereo not given), the Potency result was “inactive”. Consider `CCC(=O)C(CCN(C)C)(c1ccccc1)c1ccccc1`, for which the Potency entry was “inactive”.

As to `Cc1ncc2n1-c1ccc(Cl)cc1C(c1ccccc1F)=NC2`, the Potency result is “inactive”. Same read-out and setting: next, `COC(=O)c1c(C(F)F)nc(C(F)(F)F)c(C2=NCCS2)c1CC(C)C`: “inactive”. Turning to `CCOP(=O)(N=C1SCCS1)OCC`, the Potency result was “inactive”. As to `O=C(Nc1ccccc1)c1ccccc1I`, the Potency result was “inactive”.

As for `CCOC(=O)C1(c2ccccc2)CCN(CCc2ccc(N)cc2)CC1`, the Potency entry was “inactive”.

As for `CC(Cl)(Cl)[N+](=O)[O-]`, the Potency entry was “inactive”.

Consider `COc1cccc2c1cc([N+](=O)[O-])c1c(C(=O)O)cc3c(c12)OCO3`, for which the Potency entry is “inactive”. For the compound `N#Cc1c(Cl)cccc1Cl`, the Potency entry is “inactive”. As to `ClCCCN1CCN(c2cccc(Cl)c2)CC1`, the Potency entry was “inactive”. `O=C(O)c1ccc2[nH]cc(CCCCN3CC=C(c4ccccc4)CC3)c2c1`: the Potency entry was “inactive”.

Consider `O=C1c2ccccc2C(=O)c2ccccc21`, for which the activation was 5.54% [at 19 µM]. Regarding `CCCSP(=S)(OCC)Oc1ccc(Cl)cc1Cl` (stereo not given), the Potency entry was “inactive”. Same read-out and setting: for `C[C@]12CC[C@H]3[C@@H](CCC4=CC(=O)CC[C@@]43C)[C@@H]1CC[C@@H]2C(=O)O` the value was “inactive”; for `O=[N+]([O-])c1ccc2c3c(cccc13)CC2`, “inactive”; for `COc1ccc2c(c1OC)CN1CCc3cc4c(cc3C1C2)OCO4` (stereo not given), “inactive”. The same measure, in the same setting: next, `O=C(NCO)NCO`: “inactive”. Turning to `Nc1cc(Cl)ccc1O`, the Potency entry was “inactive”. As for `C(CCOCC1CO1)COCC1CO1` (stereo not given), the Potency entry is “inactive”. `CC1=C(C(=O)Nc2ccccc2)S(=O)(=O)CCO1`: the Potency result was “inactive”. The same measure, in the same setting: for `CNC(=O)Oc1ccccc1C1OCCO1` the value was “inactive”; for `COC(=O)c1ccccc1S(=O)(=O)NC(=O)N(C)c1nc(C)nc(OC)n1`, “inactive”. Regarding `CC(=O)CC(c1ccc(Cl)cc1)c1c(O)c2ccccc2oc1=O` (stereo not given), the Potency result was “inactive”. For `CCC(C)n1c(=O)[nH]c(C)c(Br)c1=O` (stereo not given), the Potency result was “inactive”. With `O=C1CN=C(c2ccccc2)c2cc([N+](=O)[O-])ccc2N1`, the Potency entry was “inactive”. With `CCN(Cc1ccc(Cl)nc1)/C(=C/[N+](=O)[O-])NC`, the Potency result was “inactive”.

With `CN1CCC(N(Cc2ccccc2)c2ccccc2)CC1`, the Potency entry was “inactive”.
